Bioassay records: PubChem, National Center for Advancing Translational Sciences (NCATS)
Shown are actives, neighbours in structure and some others; about 7.3% of the full set was active somewhere.
ELG1 genotox – genotoxicity induction in ELG1-luciferase HEK293T cells | actives 1.3% (n = 330,000) | AID 504466 | Potency, µM (series often up to 46 µM), for inactives: at the top dose activity change, positive = activation, actives largely listed as activators | HEK293T ELG1-luciferase reporter, luminescence, 16 h; note: % of control where 0% means no effect; nearly all actives have a fitted effect of over 60% in size
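Genotoxic stress is detected as increased luminescence from luciferase-tagged ELG1 in HEK293T cells, measured with ONE-Glo after a 16 hr treatment at 37 °C.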
KinaseGlo FLuc – blocks Kinase-Glo luciferase, a counter-screen artifact. Q27757. Kinase-Glo luciferase, ATP luminescence, 8 min. Potency, µM (top dose mostly 38.3 µM), without a hit: top-dose activity change, negative = inhibition, most hits filed as inhibitors. actives 0.28% (n = 200,000); note: % is set by controls: 0 for no effect and ±100 for the full control effect; nearly all actives have a fitted effect of over 60% in size
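Compound is pinned into ATP-containing buffer (10 uM ATP, imidazole pH 7.2, 7 mM MgCl2). Kinase-Glo luciferase reagent is then added. Light output is recorded following an 8-min room-temperature incubation.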
SMN2 splice up – increases expression of the SMN2 splice variant; HEK293 SMN2-luciferase splicing reporter, luminescence, 30-36 h; Potency, µM (titrated, usually from 46.1 µM), without a hit: top-dose activity change, positive = activation, usual class: activators; actives 2.8% (n = 210,000); note: % of control where 0% means no effect; nearly all actives have a fitted effect of over 55% in size
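qHTS luciferase splicing reporter: luminescence rises when SMN2 exon 7 is included in transfected HEK293 cells. Compound exposure lasted 30-36 h at 37C, with 4.5 mM final sodium butyrate as control, followed by a ONE-Glo read.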
NPC1 promoter act – activators of NPC1 promoter | actives 2.4% (n = 320,000) | Potency, µM (series often up to 9.22 µM), for the others: top-dose activation, actives largely listed as activators | Huh7 NPC1 promoter luciferase reporter, 24 h; note: % of control where 0% means no effect; nearly all actives have a fitted effect of over 60% in size
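NPC1 promoter–luciferase Huh7 cells; 24 h compound; luminescence.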
FLuc modulator – inhibits or activates purified firefly luciferase, miR-21 counter-screen | Potency, µM (doses to about 57.5 µM), without a hit: at the highest dose activity change, negative = inhibition, usual class: inhibitors | P08659 | purified FLuc, Km substrates, luminescence inhibition | actives 6.9% (n = 360,000);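 note: plate controls were vehicle for no effect and reference inhibitor for full effect; nearly all actives have a fitted effect of over 55% in size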
Target sequence (P08659 whole entry, looked up): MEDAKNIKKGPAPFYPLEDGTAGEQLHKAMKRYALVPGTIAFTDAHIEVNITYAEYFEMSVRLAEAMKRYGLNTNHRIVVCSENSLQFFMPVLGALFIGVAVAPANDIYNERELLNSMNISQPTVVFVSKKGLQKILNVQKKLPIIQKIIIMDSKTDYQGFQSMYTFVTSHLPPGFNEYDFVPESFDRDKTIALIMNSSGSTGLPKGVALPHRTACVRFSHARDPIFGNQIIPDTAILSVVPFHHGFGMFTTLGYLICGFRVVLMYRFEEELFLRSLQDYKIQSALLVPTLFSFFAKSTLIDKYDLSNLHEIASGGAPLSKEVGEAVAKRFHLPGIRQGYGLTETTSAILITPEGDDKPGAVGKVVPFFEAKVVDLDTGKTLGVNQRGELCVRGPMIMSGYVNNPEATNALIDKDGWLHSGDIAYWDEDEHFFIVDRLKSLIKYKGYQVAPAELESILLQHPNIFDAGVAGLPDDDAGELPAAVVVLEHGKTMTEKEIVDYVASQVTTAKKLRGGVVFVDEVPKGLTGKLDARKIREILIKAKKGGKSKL
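Biochemical qHTS of compounds, final roughly 60 µM downward over six points, against 10 nM purified firefly luciferase using Km concentrations of substrates (10 uM D-luciferin, 10 uM ATP) in Tris acetate pH 7.5 buffer; luminescence output.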
Rab9 prom act – Rab9 promoter activation | actives 2.8% (n = 320,000) | Potency, µM (highest dose often 9.22 µM), without a hit: at the top dose activation, negative = inhibition, most hits filed as activators | Huh7 Rab9 promoter-luciferase reporter, luminescence, 24 h; note: % of control where 0% means no effect; nearly all actives have a fitted effect of over 60% in size
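Measured in stably transfected Huh7 cells bearing a Rab9 promoter–luciferase construct: 24 h compound treatment at 37 °C, followed by luminescence detection.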
An asterisk follows results filed as active; ? = inconclusive; nt = no result given; [ ] = remark or other dose. Calls come from the whole dose curve; as a rule, active = well fitted curve in the direction sought with a large enough effect; inconclusive = small, poorly fitted or top-dose-only effect, or another doubt; inactive = no such curve, though single readings can be large; an effect the other way counts as inactive or inconclusive. Potency is the fitted concentration of half-maximal effect.

SMILES	ELG1 genotox	KinaseGlo FLuc	SMN2 splice up	NPC1 promoter act	FLuc modulator	Rab9 prom act
O=C(Nc1ccon1)c1ccc(OC2CCCC2)cc1	?	-7.8%	17.8µM*	2.51µM*	3.01µM*	2µM*
Cc1ccc(-n2cnc3cc(C(=O)NCCC4=CCCCC4)ccc32)c(C)c1	nt	nt	nt	nt	-13.4%	nt
CCCOc1ccc(OC(=O)c2ccc(Br)o2)cc1	2.8%	-3.1%	-6.6%	-3.8%	9.53µM*	-2.5%
Cc1cc(NC(=O)c2cccs2)ncc1NC(=O)C(C)C	-3.0%	nt	nt	1.78µM*	15.1µM*	2.24µM*
O=C1c2ccccc2C(=O)c2c1ccc(C(=O)O)c2-c1ccc2ccccc2c1	nt	-4.6%[7.66 µM]	-2.9%[9.22 µM]	nt	nt	nt
COc1cccc(/C=C/C(=O)OCC(=O)c2cc(C)n(CC3CCCO3)c2C)c1OC (stereo not drawn)	0.8%	nt	nt	5.1%	13.5µM*	7.6%
Cc1ccc(C(=O)Oc2ccc3c(c2)ncn3C)cc1	4.7%	-8.6%	nt	3.9%	3.01µM*	-15.9%
CNC(=S)Nc1cccc(C(=O)OC)c1	17.8%	nt	nt	3.55µM*	-3.3%	2µM*
O=C1/C(=C\Nc2ccc(Cl)cc2)CCN1c1ncccn1	?	-5.2%	20µM*	2µM*	4.78µM*	0.891µM*
CCOC(=O)c1ccc(N2Cc3ccccc3C2)cc1O	?	-1.1%	nt	26.9%	8.49µM*	?
O=C(Nc1ncc(Cc2ccccc2Cl)s1)C1CCCO1 (stereo not drawn)	?	0.8%	12.6µM*	3.55µM*	9.53µM*	1.41µM*
Nc1ccc(N=Nc2ccccc2)c2cccnc12	16.1%	nt	nt	18.5%	21.3µM*	-17.4%
CN1CCC(Oc2ccc(Sc3ccccc3)cc2)CC1	?	-3.1%	5.9%	18.3%	12µM*	21.2%
O=C(NCc1ccc2c(c1)OCO2)c1ccc(N2CCCCCC2)c([N+](=O)[O-])c1	-0.4%	5.4%	-4.4%	0.1%	2.3%	-1.7%
CC(C)(C)Cc1nc(-c2ccccn2)no1	18.4µM*	-0.1%	?	?	?	?
O=C1CC(/C=C/c2ccccc2)=Nc2ccccc2N1	?	-17.3%	-4.6%	2µM*	2.69µM*	0.891µM*
Cc1cccc(C)c1O	nt	nt	0.3%	nt	nt	nt
COc1ccc(OC)c(-c2csc(NC(=O)c3ccc(F)cc3)n2)c1	7.3%	nt	nt	?	10.7µM*	6.5%
Brc1ccc(-c2ccc(CNCc3ccccn3)o2)cc1	3.3%	nt	nt	24.1%	15.1µM*	2.8%
Fc1ccc(CSc2ccc(-c3ccc4c(c3)OCO4)nn2)cc1	13.5%	1.3%	7.3%	1.8%	?	-4.4%
NNC(=O)c1nn(-c2ccc(Cl)cc2)cc1O	1.4%	nt	nt	?	13.5µM*	?
CCOC(=O)c1c(C)[nH]c(CCC(=O)NCc2cccc(OC)c2)c1C	nt	nt	nt	nt	-6.3%	nt
CCOC(=O)Cc1nc2ccccc2[nH]1	-3.4%	0.2%	-2.4%	-2.3%	-0.4%	0.7%
Cc1ccccc1NC(=O)c1ccc(-c2ccc(Cl)cc2Cl)o1	6.6%	0.5%	0.4%	9.4%	8.49µM*	19.4%
COc1ccc(-c2nc3ccccc3s2)cc1NC(=O)COc1ccc(C)cc1	nt	nt	1.26µM*	nt	-2.3%	nt
SMILES	ELG1 genotox	KinaseGlo FLuc	SMN2 splice up	NPC1 promoter act	FLuc modulator	Rab9 prom act
COc1cccc(OC)c1NC(=O)c1nc2c(nnn2Cc2ccccc2Cl)c(=O)[nH]1	10.5%	8.2%	-39.8%	-1.4%	?	-1.4%
COc1cccc(/C=C/C(=O)OCC(=O)c2ccc(C)c(C)c2)c1OC	0.3%	nt	nt	0.6%	?	-3.0%
C=CCN(CC(=O)NCc1ccc(F)cc1)C(=O)c1csnn1	2.4%	0.2%	4.6%	-2.5%	2.8%	-3.4%
CCc1ccc(N2CC(c3nc4ccccc4n3Cc3ccccc3C)CC2=O)cc1 (stereo not drawn)	nt	nt	nt	nt	-8.2%	nt
Cc1ccc(C(=O)Oc2cccc(-n3cnnn3)c2)cc1	?	2.0%	-0.1%	1.0%	?	-4.4%
O=C(CN1CCCC1)N/N=C/c1ccc(-c2cccc(Cl)c2)o1	-1.8%	-2.4%	-3.5%	1.0%	12µM*	-1.8%
Cc1ccc(NC(=O)c2ccc3ncsc3c2)cc1S(=O)(=O)N(C)C	?	nt	nt	0.355µM*	2.13µM*	0.355µM*
COc1ccc(C(=O)OCn2nnc3ccccc3c2=O)cc1OC	1.4%	0.5%	9.0%	-11.7%	1.9%	-0.6%
N/C(Cc1ccc([N+](=O)[O-])cc1)=N\OC(=O)c1ccc(Br)cc1	-1.8%	-3.9%	-6.3%	-0.5%	-12.7%	-4.3%
CO/N=C/CC(=O)c1cnc(-c2ccc(Cl)cc2)s1	?	-3.7%	25.1µM*	?	?	?
CCOC(=O)c1sc(Nc2ccc(OCC)cc2)nc1C	7.1%	-1.2%	nt	-1.6%	?	-1.3%
C/C(=N\NC(=O)c1ccc(O)cc1)c1ccc2c(c1)OCCO2	?	nt	nt	22.0%	13.5µM*	28.0%
COC(=O)c1ccc(CSc2nnc(C)s2)cc1	26.6%	-7.3%	25.1µM*	?	?	3.55µM*
O=C(OCC(=O)N1CCc2ccccc2C1)c1cccs1	-1.0%	-4.8%	28.5%	-1.7%	10.7µM*	-4.3%
Cc1cc(Cl)c(O)c(-n2nc3ccccc3n2)c1	6.8%	nt	nt	?	?	?
Cc1cc(C)n2c(Nc3ccc(C(C)C)cc3)c(-c3ccsc3)nc2n1	nt	nt	0.9%	nt	10.7µM*	nt
CCOC(=O)N1CCC(=NNc2nc3ccccc3s2)CC1	?	nt	nt	2.51µM*	3.38µM*	3.98µM*
COc1cc(OC)c(OC)cc1/C=N/Nc1nc2ccccc2[nH]1	1.3%	nt	nt	1.1%	-14.2%	8.8%
CC(C)Cn1c(/C=C/c2ccc(F)cc2)nc2ccccc21	nt	nt	17.8µM*	nt	2.39µM*	nt
O=C(Cc1ccccc1F)Nc1ccc2c(c1)CCC2	14.6µM*	nt	nt	2µM*	7.57µM*	3.16µM*
COC(=O)c1cccc(NC(=S)NCc2ccco2)c1	3.1%	0.4%	-5.6%	3.6%	?	0.2%
CN1C(=O)Cc2cc(S(=O)(=O)Nc3ccc(Cl)cc3)ccc21	0.2%	nt	nt	2.2%	4.6%	-5.0%
